“And” between values parts separate entries of the source, which are not always exact repeats. Identical values can stand only once. Counter-ions that a name gives are not always drawn.
Assays:
Test in all cases: cell viability relative to vehicle control; higher = less cytotoxic
Settings in all cases: 10 µM
K562 = system: K562
Procedure, shortened: (§1)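 CRISPR-edited SRSF2 P95 mutant and isogenic wild-type clones of four leukaemia lines were screened against Selleck bioactive, kinase and epigenetic probe libraries, with identity-inconsistent compounds removed. Compounds were acoustically dispensed into 384-well plates at a single 10 µM dose, with 2000 cells in 50 µL medium per well. After 48 h, supernatant was removed and CellTiter-Glo luminescence was read. Viability was expressed as percent of the on-plate DMSO vehicle control, analysed in Genedata Screener.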

MARIMO = system: MARIMO
Procedure, shortened: as §1

MOLM14 = system: MOLM14
Procedure, shortened: as §1

OCI-AML2 = system: OCI-AML2
Procedure, shortened: as §1

Row | Compound | cell viability (K562; SRSF2 genotype: SRSF2 P95H/wt) | cell viability (K562; SRSF2 genotype: SRSF2 wt/wt) [%] | cell viability (MARIMO; SRSF2 genotype: SRSF2 P95H/wt) [%] | cell viability (MARIMO; SRSF2 genotype: SRSF2 wt/wt) [%] | cell viability (MOLM14; SRSF2 genotype: SRSF2 P95H/wt) [%] | cell viability (MOLM14; SRSF2 genotype: SRSF2 wt/wt) [%] | cell viability (OCI-AML2; SRSF2 genotype: P95H/wt) [%] | cell viability (OCI-AML2; SRSF2 genotype: wt/wt) [%]
1 | CC=C(C)C(=O)O [S3803 Angelic acid.cdx] | 106% and 99.5% | 103 | 106 | 108 | 104 | 100 | 103 | 108
2 | CC(=O)c1ccc(O)c(C(=O)O)c1 [5-Acetylsalicylic acid] | 110% and 106% | 98 | 106 | 112 | 101 | 107 | 102 | 105
3 | Clc1ccc(COC(Cn2ccnc2)c2ccc(Cl)cc2Cl)cc1 (stereo unspecified) [Econazole nitrate (Spectazole)] | 67.2% and 76.7% | 70.1 | 64.3 | 71 | 58.2 | 73 | 57.8 | 52.4
4 | CCc1cc(/C(C)=N/OCc2ccc(C3CCCCC3)c(C(F)(F)F)c2)ccc1CN1CC(C(=O)O)C1 [BAF312 (Siponimod)] | 86.8% and 89.2% | 87 | 79.3 | 67.2 | 66.5 | 66.3 | 48.1 | 49.8
5 | COc1cc2ncnc(Sc3nnc(C)s3)c2cc1OC | 52.4% and 59.1% | 73.6 | 42 | 42.1 | 5.68 | 3.57 | 3.76 | 16.7
6 | CC1=C(/C=C/C(C)=C/C=C/C(C)=C/C=C/C=C(C)/C=C/C=C(C)/C=C/C2=C(C)CCCC2(C)C)C(C)(C)CCC1 [Beta Carotene] | 100% and 103% | 92 | 93.3 | 101 | 93.8 | 98 | 98.3 | 105
7 | Nc1ccc(S(=O)(=O)Nc2ccccn2)cc1 [Sulfapyridine (Dagenan)] | 94.3% and 101% | 97.1 | 97.7 | 107 | 103 | 100 | 106 | 97.6
8 | COc1ccc(NC(=O)c2ccc(C(=N)N(C)C)cc2)c(C(=O)Nc2ccc(Cl)cn2)c1 [Betrixaban] | 89.2% and 82.7% | 86.6 | 82.8 | 90.1 | 95.6 | 96.2 | 85.8 | 74.6
9 | CC(C)(C)OC(=O)N[C@@H]1CCCC[C@H]1N [(1R,2R)-trans-N-Boc-1,2-cyclohexanediamine] | 104% and 108% | 98.6 | 101 | 104 | 101 | 105 | 114 | 104
10 | COc1cc2nccc(Oc3ccc(NC(=O)Nc4cc(C)on4)c(Cl)c3)c2cc1OC [Tivozanib (AV-951)] | 11.4% and 16.2% | 21.9 | 56.2 | 61.4 | 11.3 | 10.3 | 26.1 | 29.9
11 | N#Cc1c(O)c2c(-c3ccc(-c4ccccc4O)cc3)csc2[nH]c1=O | 102% and 100% | 103 | 99.1 | 103 | 104 | 99 | 93.1 | 101
12 | CC(C)C[C@H](NC(=O)[C@H](Cc1ccccc1)NC(=O)c1cnccn1)B(O)O [Bortezomib (Velcade)] | 1.99% and 2.21% | 1.46 | 0.39 | 0.93 | 0.29 | 0.31 | 0.19 | 0.25
13 | COc1ccc2cc(CCC(C)=O)ccc2c1 [Nabumetone] | 105% and 96.8% | 93.8 | 97.1 | 95.3 | 104 | 104 | 92.4 | 92.4
14 | O=C(Oc1coc(CSc2ncccn2)cc1=O)c1ccc([N+](=O)[O-])cc1 | 88.1% and 95.5% | 100 | 98.3 | 98.7 | 96.5 | 97.4 | 97.9 | 81.8
15 | C[C@H]1[C@H](C)CC[C@]2(C(=O)O[C@@H]3O[C@H](CO[C@@H]4O[C@H](CO)[C@@H](O[C@@H]5O[C@H](C)[C@H](O)[C@@H](O)[C@H]5O)[C@H](O)[C@H]4O)[C@@H](O)[C@H](O)[C@H]3O)CC[C@]3(C)C(=CC[C@@H]4[C@@]5(C)C[C@@H](O)[C@H](O)[C@@](C)(CO)[C@@H]5CC[C@]43C)[C@H]12 [Asiaticoside] | 102% and 105% | 101 | 103 | 99.2 | 103 | 103 | 98.7 | 106
16 | COc1ccnc(C[S+]([O-])c2nc3cc(OC(F)F)ccc3[nH]2)c1OC (stereo unspecified) [Pantoprazole sodium] | 98.7% and 96.7% | 95.9 | 97 | 101 | 96.5 | 97.3 | 95.7 | 104
17 | CC(C)C[C@@H](C=O)NC(=O)[C@H](CC(C)C)NC(=O)[C@H](CC(C)C)NC(=O)OCc1ccccc1 | 1.82% and 1.99% | 1.37 | 0.54 | 1.13 | 0.49 | 0.53 | 0.36 | 0.41
18 | CCS(=O)(=O)N1CC(CC#N)(n2cc(-c3ncnc4[nH]ccc34)cn2)C1 | 110% and 106% | 108 | 111 | 115 | 106 | 109 | 84.7 | 92.9
19 | CNCCc1ccccn1 [Betahistine 2HCl] | 97.2% and 99.7% | 95.5 | 88.7 | 102 | 90.6 | 99.8 | 89.3 | 101

Row | Compound | cell viability (K562; SRSF2 genotype: SRSF2 P95H/wt) | cell viability (K562; SRSF2 genotype: SRSF2 wt/wt) [%] | cell viability (MARIMO; SRSF2 genotype: SRSF2 P95H/wt) [%] | cell viability (MARIMO; SRSF2 genotype: SRSF2 wt/wt) [%] | cell viability (MOLM14; SRSF2 genotype: SRSF2 P95H/wt) [%] | cell viability (MOLM14; SRSF2 genotype: SRSF2 wt/wt) [%] | cell viability (OCI-AML2; SRSF2 genotype: P95H/wt) [%] | cell viability (OCI-AML2; SRSF2 genotype: wt/wt) [%]
20 | Cc1cc([C@@H](C)Nc2ccccc2C(=O)O)c2nc(N3CCOCC3)cc(=O)n2c1 | 88.7% and 86.4% | 89.2 | 66.9 | 66.3 | 49.6 | 48.3 | 49.8 | 56.1
21 | COC(=O)C[C@](O)(CCCC(C)(C)O)C(=O)O[C@@H]1C(OC)=C[C@]23CCCN2CCc2cc4c(cc2[C@H]13)OCO4 [Homoharringtonine] | 12.4% and 19.9% | 23 | 9.06 | 4.23 | 1.21 | 1.06 | 5.52 | 11.4
22 | OCC(O)C(O)C(O)C(O)CO (stereo unspecified) [Allitol] | 111% and 98.4% | 111 | 107 | 101 | 108 | 103 | 109 | 99.3
23 | CCc1cnn2c(NCc3ccc[n+]([O-])c3)cc(N3CCCC[C@H]3CCO)nc12 | 8.67% and 18.9% | 13.1 | 10.8 | 4.43 | 2.65 | 0.52 | 5.12 | 17.9
24 | Cc1cc(=O)n(-c2ccccc2)n1C [Antipyrine] | 97.8% and 87.7% | 82.7 | 86.2 | 95.4 | 88.1 | 87.4 | 84.8 | 93.4
25 | Cc1ccc(NCCCc2ccccc2)c(N)c1 | 74.3% and 88.2% | 83.1 | 48.2 | 72.4 | 69 | 72.5 | 60.8 | 63.5
26 | CC[C@H]1OC(=O)[C@H](C)[C@@H](O[C@H]2C[C@@](C)(OC)[C@@H](O)[C@H](C)O2)[C@H](C)[C@@H](O[C@@H]2O[C@H](C)C[C@H](N(C)C)[C@H]2O)[C@](C)(O)C[C@@H](C)CN(C)[C@H](C)[C@@H](O)[C@]1(C)O [Azithromycin Dihydrate] | 86.8% and 80.4% | 82.7 | 86 | 83.7 | 86.8 | 93.3 | 77.9 | 88
27 | CC[C@@H]1/C=C(\C)C[C@H](C)C[C@H](OC)[C@H]2O[C@@](O)(C(=O)C(=O)N3CCCC[C@H]3C(=O)O[C@H](/C(C)=C/[C@@H]3CC[C@H](Cl)[C@H](OC)C3)[C@H](C)[C@@H](O)CC1=O)[C@H](C)C[C@@H]2OC [Pimecrolimus] | 66% and 70.4% | 64.5 | 80.5 | 70.7 | 65.7 | 67.3 | 58.1 | 57.8
28 | CCOC(=O)N[C@@H]1CC[C@@H]2[C@@H](C1)C[C@H]1C(=O)O[C@H](C)[C@H]1[C@H]2/C=C/c1ccc(-c2cccc(F)c2)cn1 | 80.4% and 87% | 80.8 | 83.3 | 82.5 | 81.6 | 83.6 | 65.1 | 64.7
29 | COc1ccc(CCc2cc(OC)c(OC)c(OC)c2)cc1O [Erianin] | 10.3% and 30.2% | 25.3 | 6.09 | 6.67 | 1.16 | 1.16 | 1.03 | 2.9
30 | Cn1cc(-c2ccncc2)c(-c2ccc(OCc3ccc4ccccc4n3)cc2)n1 | 79.8% and 91.7% | 91.2 | 93 | 90.4 | 65 | 71.4 | 71.5 | 68
31 | CCOc1ccc2ccccc2c1C(=O)N[C@@H]1C(=O)N2[C@@H]1SC(C)(C)[C@@H]2C(=O)O [Nafcillin Sodium] | 106% | 101 | 104 | 115 | 101 | 108 | 98 | 107
32 | COc1ccccc1 [Anisole] | 96.8% and 90.2% | 102 | 98.6 | 101 | 94.6 | 101 | 99.5 | 110
33 | COc1nc2ccc(Br)cc2cc1[C@@H](c1ccccc1)[C@@](O)(CCN(C)C)c1cccc2ccccc12 [Bedaquiline fumarate] | 55% and 58.7% | 74.9 | 63.9 | 55.5 | 41.6 | 54.7 | 24.1 | 21.3
34 | CC(C)OC(=O)[C@H](C)N[P@](=O)(OC[C@H]1O[C@@H](n2ccc(=O)[nH]c2=O)[C@](C)(F)[C@@H]1O)Oc1ccccc1 [Sofosbuvir(PSI-7977)] | 103% and 102% | 95.8 | 98.3 | 111 | 102 | 107 | 94 | 107
35 | COc1c(N2C[C@@H]3CCCN[C@@H]3C2)c(F)cc2c(=O)c(C(=O)O)cn(C3CC3)c12 [Moxifloxacin hydrochloride] | 104% and 99.6% | 93.3 | 101 | 105 | 92.9 | 98.5 | 90.4 | 97.2
36 | CN(CC(=O)N(Cc1ccc(C2CCCCC2)cc1)c1ccc(C(=O)O)c(O)c1)S(=O)(=O)c1c(F)c(F)c(F)c(F)c1F | 38% and 23.1% | 13.9 | 57.8 | 28.6 | 0.63 | 0.38 | 1.74 | 5.48
37 | Cc1onc(-c2c(Cl)cccc2Cl)c1C(=O)N[C@@H]1C(=O)N2[C@@H]1SC(C)(C)[C@@H]2C(=O)O [Dicloxacillin Sodium] | 99.5% and 95% | 101 | 101 | 103 | 98.7 | 98.3 | 93 | 109
